Test results reported in PubChem BioAssay (NCATS).
Several values for one entry are separate records, joined by “and”; a condition that tells them apart may be missing. Equal entries are not always repeated. Inconclusive results are not listed. Activity calls are given as the source filed them. Unless noted, calls follow the shape of the dose curve; as a rule, active = well fitted curve in the direction sought with a large enough effect; inconclusive = small, poorly fitted or top-dose-only effect, or another doubt; inactive = no such curve, though single readings can be large; an effect the other way counts as inactive or inconclusive.

Assays:
[1] = target: Cellular tumor antigen p53 (Homo sapiens) (UniProt P04637); assay: Primary qHTS for small molecule compounds that upregulate eGFP-tagged delta133p53alpha (in N-terminal) cells. (AID 2060322); conditions: NCI-H358 eGFP-delta133p53alpha fluorescence, 24 h; activation: active compounds read high;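 also: series mostly up to about 56 µM; 0% = DMSO vehicle and 100% = reference activator; nearly all actives have a fitted effect of over 75% in size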
Sequence of Cellular tumor antigen p53 (Homo sapiens) (P04637 whole entry, looked up): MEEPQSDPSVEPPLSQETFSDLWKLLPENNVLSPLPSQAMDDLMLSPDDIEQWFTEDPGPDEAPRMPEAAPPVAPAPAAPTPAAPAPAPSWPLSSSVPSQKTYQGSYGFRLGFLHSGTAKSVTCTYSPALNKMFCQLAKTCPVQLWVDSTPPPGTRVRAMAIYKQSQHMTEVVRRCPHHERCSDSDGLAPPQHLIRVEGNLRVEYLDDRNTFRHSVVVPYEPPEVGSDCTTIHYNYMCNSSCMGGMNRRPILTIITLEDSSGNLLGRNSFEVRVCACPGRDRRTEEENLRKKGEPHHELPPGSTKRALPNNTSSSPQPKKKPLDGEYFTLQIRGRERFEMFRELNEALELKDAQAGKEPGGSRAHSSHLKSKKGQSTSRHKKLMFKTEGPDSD
Procedure, shortened: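 NCI-H358 cells pre-induced 24 h with 10 ng/ml doxycycline to express N-terminal eGFP-delta133p53alpha, then dosed 24 h at 37C without doxycycline; fixed, Hoechst-stained, GFP intensity by laser scanning cytometry, normalized to DMSO (0%) and 57.5 uM 5-azacytidine (100%).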

[2] = target: Cellular tumor antigen p53 (Homo sapiens) (UniProt P04637); assay: Primary qHTS for small molecule compounds that upregulate eGFP-tagged delta133p53alpha (in C-terminal) cells. (AID 2060324);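 also: 0% = DMSO wells and 100% = 57.5 µM 5-azacytidine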
Procedure, shortened: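 C-terminal eGFP-tagged delta133p53alpha NCI-H358 line; dox-induced (100 ng/ml, 24 h) then plated without dox; compounds pinned in titration, 24 h 37 °C/5% CO2; PFA fix, Hoechst nuclei; GFP by LSC.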

[3] = target: Aldehyde dehydrogenase, mitochondrial (Homo sapiens) (UniProt P05091); assay: qHTS for Inhibitors of the Aldehyde Dehydrogenase Family (ALDH2) Validation screens (AID 2061302; active = well fitted inhibition curve with a large enough effect; title and protocol of this record describe different tests;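 also: plate controls were DMSO vehicle for no effect and maximal DPI positive control response for full effect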)
[4] = target: Retinaldehyde dehydrogenase 3 (Homo sapiens) (UniProt P47895); assay: qHTS for Inhibitors of the Aldehyde Dehydrogenase Family (ALDH1A3) Validation screen (AID 2061312); also: % is scaled to controls: 0 for no effect and ±100 for the full control effect; nearly all actives have a fitted effect of over 45% in size

O=C(O)CCCC[C@@H]1CCSS1
inactive: activation [1] -13.5% | Potency [2] | Potency [3] | Potency [4]

O=c1[nH]c2cc(Cl)ccc2c(O)c1-c1ccc(Oc2ccccc2)cc1
inactive: activation [1] 23.6% | Potency [2] | Potency [3] | Potency [4]

NC(=O)CNCCC(c1ccccc1)c1ccccc1
inactive: activation [1] -18.2% | Potency [2] | Potency [3] | Potency [4]

CCCCCCCC/C=C\CCCCCCCC(=O)NCCc1ccc(O)c(O)c1
inactive: activation [1] 9.28% | Potency [2] | Potency [3] | Potency [4]

Oc1cc(O)c2c(c1)O[C@H](c1ccc(O)c(O)c1)[C@@H](O)C2
inactive: activation [1] -7.14% | Potency [2] | Potency [3] | Potency [4]

O=[N+]([O-])c1cccc2c(Br)[nH]nc12
inactive: activation [1] -55.3% | Potency [2] | Potency [3] | Potency [4]

COc1cc(Cc2cnc(N)nc2N)cc(OC)c1OC
inactive: activation [1] -5.08% and -24.5% | Potency [2] | Potency [3] | Potency [4]

C[C@@H](O)[C@H]1C(=O)N2C(C(=O)O)=C(SCCN=CN)C[C@H]12
inactive: activation [1] -25.9% and 4.11% | Potency [2] | Potency [3] | Potency [4]

CCN1CCC[C@H]1CNC(=O)c1c(O)c(Cl)cc(Cl)c1OC
inactive: activation [1] -10% and -6.2% | Potency [2] | Potency [3] | Potency [4]

O=[N+]([O-])c1ccc(CSc2ncnc3c2ncn3[C@@H]2O[C@H](CO)[C@@H](O)[C@H]2O)cc1
inactive: activation [1] -20.8% | Potency [2] | Potency [3] | Potency [4]

N=c1nc(N2CCCCC2)cc(N)n1O
inactive: activation [1] -6.36% and -9.21% and -2.97% | Potency [2] | Potency [3] | Potency [4]
